Experimental findings from PubChem BioAssay AID977607 (Broad Institute, 2014) are described below.

In all, about 1,500 compounds went through this assay and about 460 (31%) were called active. Not shown: some 1% with an inconclusive outcome. A selection follows. Entries with a potency or affinity are not part of this list. Unmarked numbers belong to inactive results.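 Rule for the calls: active = curve reaches 40% activation over neutral controls at an AC40 no higher than the top valid tested concentration; inconclusive = no clear call, values can overlap the other calls; inactive = signal moving opposite to the expected increase, and the rest.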

A short description of the assay: GLuc-reported insulin release enhancers, glucose-stimulated beta cells – cell-based, INS-1E, Gaussia luciferase, luminescence, cherry-pick, set 2, dose response (AID 977607).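 Note: 0% = median of the plate neutral control wells.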 The note with it: INS-1E GLuc insulin secretion reporter, 2-3 h, active compounds read high; at 35 µM, 100% = signal doubled over neutral wells unless noted.
`c1ccc(Oc2ccccc2-c2cc(NCCc3cccnc3)n3nccc3n2)cc1`: the max activation is -10.9% [at 0.046 µM, 100% = signal doubled over neutral wells].
Consider `O=C(Nc1nnc(-c2ccc(Cl)cc2)o1)NC1CCCCC1`, for which the max activation was -20.9%.
Next, `O=C(CCCC(=O)c1ccccc1)NCc1ccccc1`: 35.8% [at 3.8 µM, 100% = signal doubled over neutral wells]; `NCCCNC(=S)NCCCN(Cc1ccc(Cl)cc1)c1ccc(Br)cn1`: -16.7% [at 0.005 µM, 100% = signal doubled over neutral wells].
Next, `Cc1cccc(-c2cc3nc4c(c(N5CCCC(O)C5)n3n2)CCC4)c1` (stereo unspecified): 36.7% [at 11 µM, 100% = signal doubled over neutral wells].
Regarding `Cn1c(=O)c2[nH]c(SCc3ccccn3)nc2n(C)c1=S`, the max activation is -21.4% [at 11 µM, 100% = signal doubled over neutral wells].
Next, `COc1ccc(C2=NOC(C(=O)NCc3ccccn3)C2)cc1OC` (stereo unspecified): 31.6%; `Fc1ccc(-c2csc3nnc(SCc4cccnc4)n23)cc1`: 18.4%.
On to `O=S1(=O)c2ccccc2OC(COCc2ccccc2)CN1C1CC1` (stereo unspecified), for which the max activation is -28.4%.
Next, `CCN(CC)C(=O)c1ccccc1NS(=O)(=O)c1ccc(C)cc1`: -13.4% [at 0.0016 µM, 100% = signal doubled over neutral wells]; `Cn1c(N)c(C(c2ccccc2)c2c(N)n(C)c(=O)n(C)c2=O)c(=O)n(C)c1=O`: 17.9% [at 0.005 µM, 100% = signal doubled over neutral wells].
Next, `CC(C)c1ccc(NC2CCCN(C(=O)c3cccnc3)C2)cc1` (stereo unspecified): -13.8% [at 0.42 µM, 100% = signal doubled over neutral wells]; `CCOC(=O)c1nc(-c2ccccc2)oc1N(C)C`: -16.2% [at 1.2 µM, 100% = signal doubled over neutral wells].
Next, `CCCc1nc(N)sc1C(=O)OCC`: -11.4% [at 1.2 µM, 100% = signal doubled over neutral wells]; `Nc1nc(SCc2nc3scc(-c4ccccc4)c3c(=O)[nH]2)n[nH]1`: 50.6%; `Cc1cc(C)n2ncc(-c3cccc(Br)c3)c2n1`: -17% [at 0.0016 µM, 100% = signal doubled over neutral wells].
In the case of `Cc1nc(N)c(C#N)c(-c2cccnc2)c1-c1ccccc1`, the max activation was 45.7% [at 11 µM, 100% = signal doubled over neutral wells].
Regarding `Cc1ccc(C(=O)n2nc(-c3cccnc3)nc2N)cc1`, the max activation was 23.7%.
As for `O=c1cc(-c2cccc(Br)c2)nc(-c2ccccc2F)o1`, the max activation is -17.1% [at 11 µM, 100% = signal doubled over neutral wells].
Next, `N#Cc1c(-c2ccco2)cc(C2CC2)nc1N`: 25.6%; `CC1CCc2nc(N)c(C#N)c(-c3ccncc3)c2C1` (stereo unspecified): 21.5%; `Cc1cccc(C)c1OCCCn1ccnc1`: 41% [at 0.046 µM, 100% = signal doubled over neutral wells].
Next, `O=C(CC1SC2=NCCN2C1=O)Nc1ccc(Br)cc1` (stereo unspecified): -22.5% [at 0.42 µM, 100% = signal doubled over neutral wells].
Regarding `Cc1ccc(NC(=O)CN(C(=O)N2CCN(C)CC2)S(=O)(=O)c2ccc(C)cc2)cc1`, the max activation was -21.9% [at 1.2 µM, 100% = signal doubled over neutral wells].
Next, `Cc1cc(S(=O)(=O)Nc2nc(CN3CCOCC3)nc3sc4c(c23)CCC4)ccc1F`: -12.9% [at 0.135 µM, 100% = signal doubled over neutral wells]; `C=CCc1ccccc1Oc1cc(OC)nc(N)n1`: -22% [at 1.2 µM, 100% = signal doubled over neutral wells]; `COc1ccc(CCNC(=O)C(=O)c2c(C)n(C)c3ccccc23)cc1OC`: -13.8% [at 1.2 µM, 100% = signal doubled over neutral wells].
Next, `CCC(C)c1ccccc1OCCn1ccnc1` (stereo unspecified): 16.6% [at 0.005 µM, 100% = signal doubled over neutral wells]; `COc1ccc(OCCCCN(C)Cc2ccccc2)cc1`: -18.5% [at 1.2 µM, 100% = signal doubled over neutral wells]; `O=C(N/N=C/c1ccc2c(c1)OCO2)c1ccc(Cl)cc1Cl`: -37.2%.
Next, `CCC(=O)Nc1sc(Cc2ccc3c(c2)OCO3)c(C)c1C(N)=O`: -24.2% [at 0.0016 µM, 100% = signal doubled over neutral wells].
Take `O=C(Nc1ccc(F)cc1)c1cccnc1Oc1ccccc1`: the max activation was 21.8%.
Next, `CC(C)CCN1CC(O)=C(c2nc(-c3ccc(Cl)cc3)cs2)C1=N`: -11.3% [at 0.005 µM, 100% = signal doubled over neutral wells]; `CCCn1c(C)cc(C)c(C#N)c1=O`: -11.7% [at 1.2 µM, 100% = signal doubled over neutral wells]; `O=C(O)CC(CC(=O)Nc1ccc(C(=O)O)cc1)c1ccccc1` (stereo unspecified): 11.8% [at 3.8 µM, 100% = signal doubled over neutral wells].
Next, `CCNc1nc(Oc2ccc(C#N)cc2)cc(C(F)(F)F)n1`: -19% [at 0.135 µM, 100% = signal doubled over neutral wells].
Consider `O=S(=O)(NCc1ccccc1)c1ccc(-n2cccn2)cc1`, for which the max activation is 32% [at 0.135 µM, 100% = signal doubled over neutral wells].
Next, `Cc1ccc2c(c1)N(C(C)C(=O)NCc1cccs1)C(=O)CO2` (stereo unspecified): 15.9% [at 0.42 µM, 100% = signal doubled over neutral wells].
`CN1CCCC1CCNC1C2CC3CC(C2)CC1C3` (stereo unspecified): the max activation was -20.8% [at 0.135 µM, 100% = signal doubled over neutral wells].
For the compound `Cc1ccc(-n2nc3c(c2NC(=O)C2CC2)CS(=O)(=O)C3)cc1`, the max activation was -19.6% [at 0.005 µM, 100% = signal doubled over neutral wells].
Regarding `CC(C)CN(C(=O)C1CCCCC1)C1CCS(=O)(=O)C1` (stereo unspecified), the max activation was -14.6% [at 3.8 µM, 100% = signal doubled over neutral wells].
As for `CC1CCC(NC(=O)C2COc3ccccc3O2)CC1` (stereo unspecified), the max activation was -17.3% [at 0.135 µM, 100% = signal doubled over neutral wells].
On to `O=C(O)C1Cc2c([nH]c3ccccc23)C(c2ccc3c(c2)OCO3)N1` (stereo unspecified), for which the max activation was 27.5% [at 0.015 µM, 100% = signal doubled over neutral wells].
Next, `CC(=O)N1CCN(c2nc(-c3cccs3)nc3ccccc23)CC1`: 40.4% [at 11 µM, 100% = signal doubled over neutral wells]; `Cc1nn(-c2ccccc2)c2nc(C(F)F)cc(C(F)F)c12`: 13.6%.
Next, `COc1ccc(-c2cnc(N)nc2-c2ccc(OC)cc2)cc1`: 20.9% [at 11 µM, 100% = signal doubled over neutral wells].
Next, `Cc1cccn2cc(CCNS(=O)(=O)c3cccs3)nc12`: -22.2% [at 0.42 µM, 100% = signal doubled over neutral wells].
For the compound `Cc1cc(OCC(O)CNC(C)c2ccccc2)ccc1C(C)C` (stereo unspecified), the max activation was 327%.
Next, `COc1ccccc1C(C)NS(=O)(=O)c1ccc(Cl)nc1` (stereo unspecified): 15.6% [at 3.8 µM, 100% = signal doubled over neutral wells].
In the case of `Cc1cn(CC(C)C)c(=O)n(-c2ccccc2)c1=O`, the max activation is 12.2%.
Next, `Cc1cccc2nc(-c3ccco3)c(Nc3ccccc3)n12`: -25.5%.
Next, `COc1ccc(N2CC(C(=O)N3CCc4ccccc43)CC2=O)cc1` (stereo unspecified): -12.5% [at 0.0016 µM, 100% = signal doubled over neutral wells].
Next, `O=c1c(C(c2ccccc2)c2c(O)sc3ccccc3c2=O)c(O)sc2ccccc12`: 19.2%; `COc1ccc(-c2[nH]c3ccccc3c2SCCN)cc1`: -28.1%.
In the case of `CCCCc1[nH]c(=O)c(C#N)c2c1CCCC2`, the max activation is 16.7%.
In the case of `Cc1c(OCC(=O)NCc2ccccn2)ccc2c3c(c(=O)oc12)CCCC3`, the max activation was 27.3%.
As to `NNc1nc(-c2ccccc2)c2ccccc2n1`, the max activation is -19.6% [at 0.046 µM, 100% = signal doubled over neutral wells].
Next, `CCn1c(=O)[nH]c(=O)c2c(N)c(C(=O)c3cc(F)ccc3F)sc21`: 27.3%; `COC(=O)N1CCCCC1c1cc(C(=O)NCc2ccc(Cl)c(Cl)c2)no1` (stereo unspecified): -38.9%; `CC(C)COc1ccc(Br)cc1CNC(C)(C)C`: -18.4% [at 11 µM, 100% = signal doubled over neutral wells].
Next, `COCCN1Cc2cccc(C(=O)NCc3ccccc3OC)c2C1=O`: -20% [at 0.0016 µM, 100% = signal doubled over neutral wells].
